# Screening results from PubChem BioAssay.
# ClpP mod: qHTS Assay for Activators of ClpP; Potency, µM (series often up to 57.5 µM), for inactives: at the highest dose activity change, negative = active; ATP-dependent Clp protease proteolytic subunit (Bacillus subtilis (strain 168)), P80244; purified B. subtilis ClpP, FRET peptide cleavage, 20 min; 340,000 compounds, 1.9% hits; active = well fitted falling curve with a large enough effect; inconclusive = small, poorly fitted or top-dose-only effect; inactive = no such curve, though single readings can be large or run the other way; note: potency is the fitted concentration of half-maximal effect; the source files actives as falling curves though it sought activators and does not explain the sign; nearly all actives have a fitted effect of over 65% in size
#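 FRET quenching reversal measured ClpP activation: 10 microg/mL B. subtilis ClpP at pH 8 with the FRET-FV decapeptide, read at 430 nm after 320 nm excitation. The 20-min minus 0-min signal was scaled between DMSO/no-enzyme wells and ADEP (5.8 microM final).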
# TCR act: activates T cell receptor signaling; primary human leukocytes, anti-CD3, IL-2 HTRF, 48 h; Potency, µM (top dose mostly 9.22 µM), for inactives: at the highest dose activation of IL-2 secretion, most hits filed as activators; 330,000 tested, under 10 active; note: % of control where 0% means no effect
#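 1) Mix primary human leukocytes, a-CD3 beads and compound. 2) Incubate 48 hr. 3) Add HTRF IL-2 reagents (a-IL-2-K, a-IL-2-d2).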
# uPA surface inh: cell surface uPA generation inhibition | AID 540303 | Potency, µM (titrated, usually from 38.3 µM), for inactives: at the top dose activity change, negative = inhibition, usual class: inhibitors | cell surface uPA generation assay, qHTS | 330,000 compounds, 0.31% hits; active = well fitted inhibition curve with a large enough effect; inconclusive = small, poorly fitted or top-dose-only effect; inactive = no such curve, though single readings can be large or run the other way; tested in mouse RAW 264.7 cells; note: potency is the fitted concentration of half-maximal effect; % is set by controls: 0 for no effect and ±100 for the full control effect; nearly all actives have a fitted effect of over 55% in size
# Sfp inh: Sfp phosphopantetheinyl transferase inhibition. Potency, µM, for the others: largest response in the series, negative = inhibition, actives largely listed as inhibitors. Q9F4F7. 310,000 compounds, 3.5% hits. AID 1490. Biochemical Sfp PPTase activity, qHTS;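 note: the enzyme is Sfp with the accession as filed and its product quenches rhodamine fluorescence; potency is the fitted concentration of half-maximal effect; 0% = enzyme reaction without inhibitor and -100% = no enzyme wells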
#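 After 15 min at room temperature with compound, 15 nM Sfp received 5 uM rhodamine-CoA plus 12.5 uM BHQ-2-ybbR (50 mM Hepes pH 7.6, 10 mM MgCl2). Rate came from the fluorescence difference over 30 min, ex 525/em 598 nm.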
# The depositor's hits bear a star; ? = inconclusive; · = no result shown; [ ] = another dose, or the depositor's remark. Shown are actives, neighbours in structure and some others; about 4.2% of the full set was active somewhere. Unless noted, calls come from the whole dose curve; as a rule, active = well fitted curve in the direction sought with a large enough effect; inconclusive = small, poorly fitted or top-dose-only effect, or another doubt; inactive = no such curve, though single readings can be large; an effect the other way counts as inactive or inconclusive.
SMILES,ClpP mod,TCR act,uPA surface inh,Sfp inh
Cc1ccc(CNC(=O)CCS(=O)(=O)c2cc(Br)cc3c2N(C(=O)C2CC2)CC3)o1,-2.9%,3.7%,-5.2%,10µM*
O=C1/C(=C/c2ccco2)SC(=S)N1CCC(=O)N1CCCCC1CCO (stereo not given),1.2%,6.9%,-8.0%,50.1µM*
Cc1noc(C)c1C(=O)Nc1nc2ccc(S(C)(=O)=O)cc2s1,-6.1%,4.5%,5.01µM*,16.2%
Cc1cc(S(=O)(=O)ON2C(=O)c3ccccc3C2=O)ccc1F,4.8%,9.4%,19.6%,11.2µM*
COc1cc(/C=N/Nc2nc3ccccc3[nH]c2=O)ccc1O,·,-3.4%,3.5%,0.4%
CC1(C)C2(C#N)C(=O)NC(=O)C12C#N (stereo not given),·,-3.3%,-2.1%,·
COc1ccc(NC(=O)Nc2nnc(-c3cccs3)s2)cc1,-4.7%,-11.6%,3.9%,-2.1%
Cc1cccc(C)c1NC(=S)N/N=C/c1ccccc1C(=O)O,0.3%,-3.3%,-2.1%,-3.0%
O=C(CSc1nnc(-c2ccccc2Cl)o1)Nc1ccccn1,0.6%,4.0%,10µM*,-19.9%
Cc1c(C)n(CC(O)CN2CCN(C)CC2)c2ccccc12 (stereo not given),3.8%,4.0%,-12.5%,2.0%
S=C(c1ccc(-c2cc(Cl)ccc2Cl)o1)N1CCCCC1,0.7%,-7.6%[46.1 µM],7.6%,15.8µM*
COCCNC(=O)c1c(N)n(-c2ccccc2)c2nc3ccccc3nc12,17.8µM*,·,11.6%,-6.0%
O=c1c2ccccc2nc2ccc(NCc3ccco3)nn12,-25.5%,-1.8%,-9.6%,39.8µM*
COc1ccc(C=O)c2[nH]c3c(Cl)ncnc3c12,3.4%,-7.9%,-15.8%,5.0%
Cc1cc(C)c(C#N)c(SCSCc2ccccc2)n1,-2.6%,0.3%,5.8%,20µM*
COc1ccc(OC)c(/C=N/NC(=O)CCc2ccc(O)c(O)c2)c1,8.91µM*,0.0%[46.1 µM],-4.3%,?
CCCSc1oc(-c2cccs2)nc1S(=O)(=O)c1ccc(Cl)cc1,-28.8%,·,·,·
CCOC(=O)c1[nH]c(C)c(/C(O)=C2\C(=O)C(=O)N(CCCN3CCOCC3)C2c2cccnc2)c1C (stereo not given),-2.6%,-0.5%,3.4%,5.3%
CCc1ccc(NC(=O)CSc2nnnn2C)cc1,2.8%,-0.7%,-0.8%,20.8%
N=C(N)c1ccc(-c2ccc(-c3ccc(C(=N)N)cc3)o2)cc1,4.3%,·,·,·
Cc1ccc(-c2cc(C(=O)Nc3ccccc3C)c3ccccc3n2)o1,?,5.3%[46.1 µM],-0.2%,8.91µM*
Clc1cccc(CSc2nnc(-c3cccnc3)n2Cc2ccco2)c1,-4.0%,-3.5%,·,50.1µM*
COc1cccc(-c2nnc(Nc3nc4c(F)cccc4s3)o2)c1,28.2µM*,-3.7%[46.1 µM],?,13.3%
Cc1cccc(NC(=S)NCC23C=CC(O2)C2C(=O)N(c4ccc(Cl)cc4)C(=O)C23)c1 (stereo not given),-3.7%,-2.8%[46.1 µM],-3.2%,35.5µM*
Oc1ccc(O)c(Cc2nc3ccccc3s2)c1,·,4.9%,-11.5%,50.1µM*
SMILES,ClpP mod,TCR act,uPA surface inh,Sfp inh
Cc1ccc(-c2cc(C(=O)N3CC(C)CC(C)C3)c3ccccc3n2)o1 (stereo not given),·,-127.9%,-3.7%,22.4µM*
CC[C@H](C)[C@H](NC(=O)[C@H](Cc1ccc(O)cc1)NC(=O)[C@@H](NC(=O)[C@H](CCCN=C(N)N)NC(=O)[C@@H](N)CC(=O)O)C(C)C)C(=O)N[C@@H](Cc1cnc[nH]1)C(=O)N1CCC[C@H]1C(=O)N[C@@H](Cc1ccccc1)C(=O)N[C@@H](Cc1cnc[nH]1)C(=O)N[C@@H](CC(C)C)C(=O)O,·,·,·,-21.9%
Cc1ccc(NC(=S)NNC(=S)Nc2cccc(C(F)(F)F)c2)cc1,·,-1.5%,-1.9%,28.2µM*
Cc1ccc(-c2nnc(SCC(=O)NCc3ccccc3)o2)cc1,1.4%,·,·,·
COc1ccc(-n2nc3c(c2NC(=O)C(C)Oc2ccccc2)CS(=O)C3)cc1 (stereo not given),31.6µM*,3.8%,-8.2%,12.8%
Cc1ccc(-n2ncc(C(=O)Nc3cc(Cl)cc(Cl)c3)c2C2CCNCC2)cc1C,0.8%,7.4%,11.2µM*,-19.1%
COc1ccccc1NC(=O)Cc1nnc(SCC(=O)Nc2nccs2)n1C,·,3.0%,2.9%,16.3%
Cc1cc(=O)oc2cc(OCC(=O)NCc3ccccn3)ccc12,25.1µM*,-4.7%,12.2%,6.5%
CCc1ccc2[nH]c(=O)c(CN(CCN(C)C)C(=S)NCc3ccco3)cc2c1,·,0.1%,0.7%,-14.8%
CC(NC(=O)CCC(=O)c1ccccc1)c1ccc(F)cc1 (stereo not given),·,7.9%,4.6%,·
CCCn1nnc(NC(=S)NC(=O)C(C)(C)C)n1,-0.4%,1.0%[46.1 µM],1.5%,50.1µM*
CCOc1ccccc1-n1c(=S)sc2c(=O)n(-c3ccc(C)cc3)c(=S)[nH]c21,-0.6%,4.1%,7.2%,44.7µM*
Cc1cc(C)c2nc3sc(=Cc4ccc(-c5ccccc5C(=O)O)o4)c(=O)n3c2c1,-0.3%,·,·,·
S=C(NCC1CCCO1)Nc1ccc(Nc2ccccc2)cc1 (stereo not given),·,-1.0%,-1.7%,18.0%
Cc1nnc(N2C(=O)C(O)=C(C(=O)c3ccco3)C2c2ccc(C(C)C)cc2)s1 (stereo not given),0.5%,5.2%[46.1 µM],-2.5%,56.2µM*
C[C@@H](O)CNC(C)(C)CC(=O)N[C@@H]1CCc2ccccc2N(Cc2ccc(-c3ccccc3-c3nn[nH]n3)cc2)C1=O,·,·,·,3.4%
COc1ccc2cc(C(=O)/C=C/c3cc(OC)c(O)c(OC)c3)ccc2c1,·,1.7%,-15.6%,-29.8%
O=C(Nc1cccc(C(F)(F)F)c1)c1cc(S(=O)(=O)N2CCCC2)c[nH]1,-27.2%,·,·,·
CC(C)(C)OC(=O)NCCCCC1=CC2=CC(=O)C(C)(OC(=O)C3CCCC3)C(=O)C2=CO1 (stereo not given),·,·,·,-10.4%
COc1ccc(NC(=O)c2ccco2)cc1NC(=O)COc1ccccc1Cl,4.3%,·,·,·
O=C(CSc1nnc(NC(=O)c2c(F)cccc2F)s1)NCc1ccco1,-0.7%,-1.4%,-6.5%,·
CCOC(=O)c1cc2c(=O)n3ccccc3nc2n(CC(C)C)c1=NC(=O)c1ccco1,7.08µM*,-2.4%,-2.8%,-26.9%
O=C(NCc1cccs1)C1C(=O)Nc2ccccc2C(=O)N1C1CCCC1 (stereo not given),-26.4%,·,·,·
CC(C)C(C=Cc1ccccc1)=NNS(=O)(=O)c1ccccc1,1.8%,·,·,·
COc1cccc(-c2cc(C(=O)Nc3nc4ccccc4s3)c3ccccc3n2)c1,-18.0%,9.4%,12.1%,39.8µM*
SMILES,ClpP mod,TCR act,uPA surface inh,Sfp inh
Nc1c(C(=O)NCC2CCCO2)sc2nc3c(c(-c4ccco4)c12)CC/C3=C\c1ccco1 (stereo not given),0.7%,0.7%[46.1 µM],1.3%,31.6µM*
NC(=O)c1sc2nc3c(c(-c4ccco4)c2c1N)CCCC3,-1.5%,7.7%,18.7%,-11.8%
CCC(C)C(NC(=O)c1ccccc1NC(=O)c1ccc(OC)cc1)C(=O)NCCCn1ccnc1 (stereo not given),·,5.2%,-1.3%,3.1%
COC(=O)[C@]1(Cc2ccccc2)N[C@H](c2ccc(-c3cc(C(C)=O)cs3)cc2)[C@@H]2C(=O)N(C)C(=O)[C@@H]21,17.8µM*,11.8%,-1.9%,·
Cc1cccc(C=Nc2ccc3c(c2)oc2ccccc23)c1O,31.6µM*,-3.0%[46.1 µM],-2.5%,?
CC(C(=O)Nc1ccc([N+](=O)[O-])cc1Cl)N1CCN(S(=O)(=O)c2cccs2)CC1 (stereo not given),-2.1%,-5.8%,-15.8%,·
O=C(NC(=S)Nc1nc2ccc(F)cc2s1)c1ccco1,·,-5.4%,-5.5%,56.2µM*
COc1cccc(OCc2nnc(SCC(=O)NCc3ccco3)n2C)c1,1.4%,6.2%,4.4%,8.3%
c1ccc2c(c1)[nH]c1c(N3CCC4(CC3)OCCO4)ncnc12,28.2µM*,-19.3%,-12.8%,-4.3%
Cc1cccc(CNc2ncncc2-c2ccccc2Cl)c1,·,·,·,9.0%
COc1ccccc1CNC(=O)c1ccc(N2CCOCC2)c([N+](=O)[O-])c1,-1.5%,2.9%,18.3%,-11.8%
O=C(O)CCNC(=O)/C(=C\c1ccco1)NC(=O)c1ccco1,-0.4%,-0.5%,15.5%,79.4µM*
COc1cc(Cl)cc(/C=C/c2ccc3ccccc3n2)c1OC(C)=O,25.1µM*,0.7%[46.1 µM],-10.8%,-24.2%
